Reference: PubChem BioAssay AID1159580 (chemical genetic matrix, 2015)
The campaign covered roughly 5,500 compounds. About 2,000 (36%) were called active. Roughly 18% stayed inconclusive and do not appear here. Some of the results follow. Values without a mark were called inactive. Rule as the data show it: active = normalized growth mostly below about 0.91 (no sharp cut-off); inconclusive = no clear call, values can overlap the other calls; inactive = mostly above about 0.92.

Assay: chemical genetic growth profiling, strain panel (AID 1159580);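 also: tested at 20 µM; growth read once vehicle control cultures reached saturation at 30 °C; 1 = growth at the plate median or of vehicle wells; lower values mean less growth of the strain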
Settings: growth OD

With `CC1CCCC(C)N1NC(=O)c1ccc(Cl)c(S(N)(=O)=O)c1` (stereo unspecified) as the molecule, how does the normalized growth (S. cerevisiae deletion strains, locus YKL009W, strain mrt4, active compounds read low) read?
The normalized growth was 0.973.

And the normalized growth (S. cerevisiae deletion strains, locus YKL068W, active compounds read low)?
Its normalized growth is 0.992.

And the normalized growth (S. cerevisiae deletion strains, locus YKL085W, strain MDH1 (second series), active compounds read low)?
The normalized growth was 0.987.

And the normalized growth (S. cerevisiae deletion strains, locus YKL085W, strain MDH1, active compounds read low)?
Its normalized growth is 0.987.

And the normalized growth (S. cerevisiae deletion strains, locus YKL160W, strain elf1, active compounds read low)?
The normalized growth was 0.995.

What about the normalized growth (S. cerevisiae deletion strains, locus YKL190W, strain CNB1, active compounds read low) of the same molecule?
Its normalized growth is 0.99.

What about the normalized growth (S. cerevisiae deletion strains, locus YKR001C, strain vps1, active compounds read low) of the same molecule?
The normalized growth was 1.

And the normalized growth (S. cerevisiae deletion strains, locus YKR026C, strain gcn3, active compounds read low)?
Its normalized growth is 0.999.

What about the normalized growth (S. cerevisiae deletion strains, locus YKR091W, strain srl3, active compounds read low) of the same molecule?
Its normalized growth is 1.02.

What about the normalized growth (S. cerevisiae deletion strains, locus YLL001W, strain dnm1, active compounds read low) of the same molecule?
The normalized growth was 1.01.

What about the normalized growth (S. cerevisiae deletion strains, locus YLL026W, active compounds read low) of the same molecule?
The normalized growth was 1.02.

What about the normalized growth (S. cerevisiae deletion strains, locus YLL041C, strain sdh2, active compounds read low) of the same molecule?
Its normalized growth is 0.998.

And the normalized growth (S. cerevisiae deletion strains, locus YLR027C, strain aat2, active compounds read low)?
Its normalized growth is 1.03.

And the normalized growth (S. cerevisiae deletion strains, locus YLR039C, strain RIC1, active compounds read low)?
Its normalized growth is 0.989.

And the normalized growth (S. cerevisiae deletion strains, locus YLR058C, strain SHM2, active compounds read low)?
The normalized growth was 0.99.

And the normalized growth (S. cerevisiae deletion strains, locus YLR102C, strain apc9, active compounds read low)?
Its normalized growth is 0.996.

And the normalized growth (S. cerevisiae deletion strains, locus YLR113W, strain HOG1, active compounds read low)?
Its normalized growth is 0.993.

What about the normalized growth (S. cerevisiae deletion strains, locus YLR221C, strain rsa3, active compounds read low) of the same molecule?
Its normalized growth is 1.04.

And the normalized growth (S. cerevisiae deletion strains, locus YLR258W, strain gsy2, active compounds read low)?
Its normalized growth is 0.998.

What about the normalized growth (S. cerevisiae deletion strains, locus YLR262C, strain YPT6 (second series), active compounds read low) of the same molecule?
Its normalized growth is 1.01.

And the normalized growth (S. cerevisiae deletion strains, locus YLR262C, strain YPT6, active compounds read low)?
Its normalized growth is 0.997.

And the normalized growth (S. cerevisiae deletion strains, locus YLR268W, strain sec22, active compounds read low)?
The normalized growth was 0.933.

What about the normalized growth (S. cerevisiae deletion strains, locus YLR320W, strain mms22, active compounds read low) of the same molecule?
The normalized growth was 1.02.

And the normalized growth (S. cerevisiae deletion strains, locus YLR330W, strain CHS5, active compounds read low)?
The normalized growth was 0.989.

And the normalized growth (S. cerevisiae deletion strains, locus YLR342W, strain FKS1 (second series), active compounds read low)?
The normalized growth was 1.06.

What about the normalized growth (S. cerevisiae deletion strains, locus YLR342W, strain FKS1, active compounds read low) of the same molecule?
The normalized growth was 1.01.

And the normalized growth (S. cerevisiae deletion strains, locus YLR357W, strain rsc2, active compounds read low)?
The normalized growth was 1.05.

And the normalized growth (S. cerevisiae deletion strains, locus YLR370C, strain arc18, active compounds read low)?
Its normalized growth is 1.01.

And the normalized growth (S. cerevisiae deletion strains, locus YLR371W, strain rom2, active compounds read low)?
Its normalized growth is 1.

What about the normalized growth (S. cerevisiae deletion strains, locus YLR384C, strain iki3, active compounds read low) of the same molecule?
Its normalized growth is 1.01.

And the normalized growth (S. cerevisiae deletion strains, locus YLR418C, strain cdc73, active compounds read low)?
The normalized growth was 1.01.

What about the normalized growth (S. cerevisiae deletion strains, locus YML016C, strain PPZ1, active compounds read low) of the same molecule?
Its normalized growth is 0.991.

What about the normalized growth (S. cerevisiae deletion strains, locus YML032C, strain rad52, active compounds read low) of the same molecule?
Its normalized growth is 0.975.

What about the normalized growth (S. cerevisiae deletion strains, locus YML120C, strain ndi1, active compounds read low) of the same molecule?
Its normalized growth is 1.01.

What about the normalized growth (S. cerevisiae deletion strains, locus YML124C, strain tub3, active compounds read low) of the same molecule?
The normalized growth was 0.988.

And the normalized growth (S. cerevisiae deletion strains, locus YMR058W, strain fet3, active compounds read low)?
Its normalized growth is 1.03.

And the normalized growth (S. cerevisiae deletion strains, locus YMR078C, strain ctf18, active compounds read low)?
The normalized growth was 1.01.

And the normalized growth (S. cerevisiae deletion strains, locus YMR125W, strain sto1, active compounds read low)?
The normalized growth was 1.01.

And the normalized growth (S. cerevisiae deletion strains, locus YMR129W, active compounds read low)?
Its normalized growth is 1.02.

What about the normalized growth (S. cerevisiae deletion strains, locus YMR205C, strain PFK2, active compounds read low) of the same molecule?
Its normalized growth is 0.992.

What about the normalized growth (S. cerevisiae deletion strains, locus YMR223W, strain ubp8, active compounds read low) of the same molecule?
Its normalized growth is 1.03.

What about the normalized growth (S. cerevisiae deletion strains, locus YMR231W, strain pep5, active compounds read low) of the same molecule?
The normalized growth was 1.02.

What about the normalized growth (S. cerevisiae deletion strains, locus YMR263W, strain SAP30, active compounds read low) of the same molecule?
The normalized growth was 0.982.

And the normalized growth (S. cerevisiae deletion strains, locus YMR307W, strain GAS1, active compounds read low)?
Its normalized growth is 1.09.

What about the normalized growth (S. cerevisiae deletion strains, locus YNL067W, strain RPL9B, active compounds read low) of the same molecule?
The normalized growth was 0.973.

And the normalized growth (S. cerevisiae deletion strains, locus YNL071W, strain lat1, active compounds read low)?
Its normalized growth is 1.02.

And the normalized growth (S. cerevisiae deletion strains, locus YNL128W, strain TEP1, active compounds read low)?
The normalized growth was 1.

What about the normalized growth (S. cerevisiae deletion strains, locus YNL153C, strain GIM3, active compounds read low) of the same molecule?
The normalized growth was 0.981.

And the normalized growth (S. cerevisiae deletion strains, locus YNL183C, strain NPR1, active compounds read low)?
Its normalized growth is 0.952.

And the normalized growth (S. cerevisiae deletion strains, locus YNL209W, strain ssb2, active compounds read low)?
Its normalized growth is 1.

And the normalized growth (S. cerevisiae deletion strains, locus YNL233W, strain BNI4, active compounds read low)?
Its normalized growth is 0.977.

What about the normalized growth (S. cerevisiae deletion strains, locus YNL248C, strain rpa49, active compounds read low) of the same molecule?
Its normalized growth is 1.02.

And the normalized growth (S. cerevisiae deletion strains, locus YNL250W, strain rad50, active compounds read low)?
The normalized growth was 0.981.

And the normalized growth (S. cerevisiae deletion strains, locus YNL271C, strain bni1, active compounds read low)?
The normalized growth was 0.986.

And the normalized growth (S. cerevisiae deletion strains, locus YNL298W, strain CLA4, active compounds read low)?
Its normalized growth is 0.985.

And the normalized growth (S. cerevisiae deletion strains, locus YNL307C, strain MCK1, active compounds read low)?
The normalized growth was 0.98.

What about the normalized growth (S. cerevisiae deletion strains, locus YNL322C, strain KRE1 (second series), active compounds read low) of the same molecule?
The normalized growth was 1.11 [resistant] (active).

And the normalized growth (S. cerevisiae deletion strains, locus YNL322C, strain KRE1, active compounds read low)?
Its normalized growth is 0.99.

What about the normalized growth (S. cerevisiae deletion strains, locus YNR049C, strain mso1, active compounds read low) of the same molecule?
Its normalized growth is 1.

And the normalized growth (S. cerevisiae deletion strains, locus YNR052C, strain pop2, active compounds read low)?
The normalized growth was 0.996.

And the normalized growth (S. cerevisiae deletion strains, locus YOL006C, strain TOP1, active compounds read low)?
Its normalized growth is 0.953.

What about the normalized growth (S. cerevisiae deletion strains, locus YOL012C, strain htz1) of the same molecule?
The normalized growth was 0.717.

What about the normalized growth (S. cerevisiae deletion strains, locus YOL147C, strain pex11, active compounds read low) of the same molecule?
The normalized growth was 0.99.

And the normalized growth (S. cerevisiae deletion strains, locus YOR001W, strain rrp6, active compounds read low)?
The normalized growth was 1.02.

And the normalized growth (S. cerevisiae deletion strains, locus YOR061W, strain CKA2, active compounds read low)?
Its normalized growth is 0.999.

What about the normalized growth (S. cerevisiae deletion strains, locus YOR069W, strain VPS5, active compounds read low) of the same molecule?
Its normalized growth is 0.996.

And the normalized growth (S. cerevisiae deletion strains, locus YOR070C, strain gyp1, active compounds read low)?
Its normalized growth is 1.02.

What about the normalized growth (S. cerevisiae deletion strains, locus YOR080W, strain dia2, active compounds read low) of the same molecule?
Its normalized growth is 1.02.

And the normalized growth (S. cerevisiae deletion strains, locus YOR083W, strain WHI5, active compounds read low)?
The normalized growth was 1.01.

And the normalized growth (S. cerevisiae deletion strains, locus YOR106W, strain vam3, active compounds read low)?
Its normalized growth is 0.988.

And the normalized growth (S. cerevisiae deletion strains, locus YOR136W, strain idh2, active compounds read low)?
Its normalized growth is 1.01.

And the normalized growth (S. cerevisiae deletion strains, locus YOR144C, strain elg1, active compounds read low)?
Its normalized growth is 0.994.

What about the normalized growth (S. cerevisiae deletion strains, locus YOR184W, strain ser1, active compounds read low) of the same molecule?
The normalized growth was 0.989.

What about the normalized growth (S. cerevisiae deletion strains, locus YOR231W, strain MKK1, active compounds read low) of the same molecule?
Its normalized growth is 0.979.

And the normalized growth (S. cerevisiae deletion strains, locus YOR265W, strain rbl2, active compounds read low)?
Its normalized growth is 1.01.

What about the normalized growth (S. cerevisiae deletion strains, locus YOR270C, strain vph1, active compounds read low) of the same molecule?
Its normalized growth is 1.04.

And the normalized growth (S. cerevisiae deletion strains, locus YOR290C, strain snf2, active compounds read low)?
The normalized growth was 1.01.

What about the normalized growth (S. cerevisiae deletion strains, locus YOR316C, strain cot1, active compounds read low) of the same molecule?
The normalized growth was 0.985.

What about the normalized growth (S. cerevisiae deletion strains, locus YPL051W, strain arl3, active compounds read low) of the same molecule?
Its normalized growth is 1.02.

What about the normalized growth (S. cerevisiae deletion strains, locus YPL055C, strain LGE1, active compounds read low) of the same molecule?
Its normalized growth is 1.01.

And the normalized growth (S. cerevisiae deletion strains, locus YPL078C, strain atp4, active compounds read low)?
Its normalized growth is 1.02.

What about the normalized growth (S. cerevisiae deletion strains, locus YPL106C, strain sse1, active compounds read low) of the same molecule?
Its normalized growth is 0.998.

And the normalized growth (S. cerevisiae deletion strains, locus YPL240C, strain hsp82, active compounds read low)?
The normalized growth was 1.01.

What about the normalized growth (S. cerevisiae deletion strains, locus YPL241C, strain CIN2, active compounds read low) of the same molecule?
The normalized growth was 1.

What about the normalized growth (S. cerevisiae deletion strains, locus YPL256C, strain CLN2, active compounds read low) of the same molecule?
Its normalized growth is 0.948.

And the normalized growth (S. cerevisiae deletion strains, locus YPR119W, strain clb2, active compounds read low)?
The normalized growth was 0.99.

And the normalized growth (S. cerevisiae deletion strains, locus YPR141C, strain kar3, active compounds read low)?
The normalized growth was 0.985.

And the normalized growth (S. cerevisiae deletion strains, locus YPR163C, strain tif3, active compounds read low)?
Its normalized growth is 0.99.

What about the normalized growth (S. cerevisiae deletion strains, locus YPR167C, strain met16, active compounds read low) of the same molecule?
Its normalized growth is 0.989.

And the normalized growth (S. cerevisiae deletion strains, strain wtn01, active compounds read low)?
The normalized growth was 0.989.

And the normalized growth (S. cerevisiae strains, strain wild type, active compounds read low)?
The normalized growth was 1.01.
